Among the data in PubChem BioAssay (NCATS) are outcome and Potency values, retold here.

A short description of experiment [1]: Cellular Toxicity (caspase-3) HepG2 (AID 654).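 Note: cells exposed to compound for 16 hours before reading.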 To be noted: HepG2 caspase-3 activation, luminescence, 0% = DMSO only, 100% = tamoxifen; series mostly up to 92.2 µM. In short, it runs like this:
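HepG2 cells (1500/well) were treated 16 h at 37 °C in complete medium, then caspase 3/7 activity was read by Caspase-Glo luminescence. Data were normalized to DMSO and 100 uM tamoxifen; AC50 came from Hill-equation fits of qHTS concentration-response.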

Experiment [2] in a line: Cellular Toxicity (caspase-3) Jurkat (AID 655).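 Note: cells exposed to compound for 16 h at 37 °C before reading.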 Note: potency is the fitted concentration of half-maximal effect. Particulars: Jurkat caspase-3 activation, luminescence; series mostly up to 92.2 µM. The essentials: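 Jurkat cells (5000/well) in complete medium were treated with compounds for 16 hr at 37 °C, then Caspase-Glo 3/7 luminescence was read after 20 min at room temperature. Data normalized to DMSO (basal) and 100 uM tamoxifen (100%); AC50 from Hill fit.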

Experiment [3] is described as follows: Cellular Toxicity (caspase-3) SHSY5Y (AID 657). Note: potency is the fitted concentration of half-maximal effect. To be noted: SH-SY5Y caspase-3 activation; series mostly up to 91.7 µM. The essentials:
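SH-SY5Y human neuroblastoma cells (1500/well) were treated with compounds for 16 h at 37 °C, then Caspase-Glo 3/7 luminescence was read after 1 h at room temperature. Data normalized to DMSO and 10 uM staurosporine; AC50 from Hill fits.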

Experiment [4] in a line: Cellular Toxicity (caspase-3) BJ (AID 658). To be noted: BJ fibroblasts, luminescence, normalized: DMSO 0%, staurosporine 100%; series mostly up to 91.7 µM. The essentials: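 Readout: Caspase-Glo 3/7 luminescence increase in BJ cells after 16 hr treatment at 37 °C. Staurosporine and tamoxifen served as positive controls; AC50 values came from Hill modelling of data normalized to DMSO and 10 uM staurosporine.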

The nature of experiment [5]: Cellular Toxicity (caspase-3) MRC-5 (AID 659). To be noted: MRC-5 cells, luminescence, normalized: DMSO 0%, 10 µM staurosporine 100%; series mostly up to 91.7 µM. The essentials: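 Concentration-dependent caspase 3/7 activation is measured in human normal lung fibroblasts (MRC-5) following 16-hour treatment. AC50 values come from standard Hill-equation modeling of luminescence normalized to DMSO and 10 uM staurosporine.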

The nature of experiment [6]: Cellular Toxicity (caspase-3) Mesangial (AID 660).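 Note: cells exposed to compound for 16 h before the caspase read.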 Particulars: mesangial cells, normalized: DMSO 0%, 100 µM tamoxifen 100%; series mostly up to 91.7 µM. In short, it runs like this:
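Human renal glomerular mesangial cells, 1000/well, 5 h at 37 C before 16 h compound treatment. Caspase-Glo 3/7 luminescence after 20 min; normalized to DMSO and 100 uM tamoxifen, AC50 from Hill fit.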

A short description of experiment [7]: Cellular Toxicity (caspase-3) SK-N-SH (AID 661). Particulars: SK-N-SH caspase-3 activation, qHTS, DMSO as zero, staurosporine as full; series mostly up to 91.7 µM. The essentials: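 Human SK-N-SH neuroblastoma cells, 1500/well, were exposed to compounds for 16 hours at 37 °C. Caspase-Glo 3/7 luminescence was normalized to DMSO (basal) and 10 uM staurosporine (100%), and AC50 came from a Hill fit.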

Experiment [8] in a line: Cellular Toxicity (caspase-3) H-4-II-E (AID 663).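 For caspase-3 activation: cells exposed to compound for 16 hr before readout.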 Note: potency is the fitted concentration of half-maximal effect. To be noted: H-4-II-E rat hepatoma; Potency: caspase-3 activation; series mostly up to 92.2 µM. The essentials:
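Apoptosis induction is scored as increased luminescence from caspase 3/7 substrate cleavage in rat hepatoma H-4-II-E cells exposed to compound for 16 hr. Activity is scaled between DMSO and 100 uM tamoxifen.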

Experiment [9] concerns the target 3',5'-cyclic-AMP phosphodiesterase 4B (Homo sapiens) (UniProt Q07343). Kind of experiment: qHTS Assay for Inhibitors of PDE-IV (AID 607; active = well fitted activation curve with a large enough effect in the main read-out, with a control signal flat, not every such curve was filed as active). Particulars: HEK293 ACTOne CNG channel cells, membrane potential fluorescence; series mostly up to 22.9 µM. The essentials:
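HEK293 ACTOne cells with CNG channel (1000/well), endogenous PDE4; membrane potential dye, compounds up to 22.9 uM final. Fluorescence Ex 535/Em 590; RO 20-1724 (100 uM final) as reference.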

The nature of experiment [10]: Cellular Toxicity (caspase-3) Hek293 (AID 664).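 Note: cells exposed to compound for 16 h at 37 °C before readout.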 To be noted: HEK293 caspase-3 activation, DMSO = 0%, 100 µM tamoxifen = 100%; series mostly up to 92.2 µM. In short, it runs like this: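 HEK293 cells in complete medium treated 16 h at 37 °C, then Caspase-Glo 3/7 luminescence read after 20 min at room temperature. Normalized to DMSO and 100 uM tamoxifen; AC50 from Hill fit of concentration-response.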

Results filed as inconclusive are left out. Active and inactive are the calls of the source. Unless noted, calls come from the whole dose curve; as a rule, active = well fitted curve in the direction sought with a large enough effect; inconclusive = small, poorly fitted or top-dose-only effect, or another doubt; inactive = no such curve, though single readings can be large; an effect the other way counts as inactive or inconclusive.

3',5'-cyclic-AMP phosphodiesterase 4B (Homo sapiens), sequence (Q07343 whole entry, looked up): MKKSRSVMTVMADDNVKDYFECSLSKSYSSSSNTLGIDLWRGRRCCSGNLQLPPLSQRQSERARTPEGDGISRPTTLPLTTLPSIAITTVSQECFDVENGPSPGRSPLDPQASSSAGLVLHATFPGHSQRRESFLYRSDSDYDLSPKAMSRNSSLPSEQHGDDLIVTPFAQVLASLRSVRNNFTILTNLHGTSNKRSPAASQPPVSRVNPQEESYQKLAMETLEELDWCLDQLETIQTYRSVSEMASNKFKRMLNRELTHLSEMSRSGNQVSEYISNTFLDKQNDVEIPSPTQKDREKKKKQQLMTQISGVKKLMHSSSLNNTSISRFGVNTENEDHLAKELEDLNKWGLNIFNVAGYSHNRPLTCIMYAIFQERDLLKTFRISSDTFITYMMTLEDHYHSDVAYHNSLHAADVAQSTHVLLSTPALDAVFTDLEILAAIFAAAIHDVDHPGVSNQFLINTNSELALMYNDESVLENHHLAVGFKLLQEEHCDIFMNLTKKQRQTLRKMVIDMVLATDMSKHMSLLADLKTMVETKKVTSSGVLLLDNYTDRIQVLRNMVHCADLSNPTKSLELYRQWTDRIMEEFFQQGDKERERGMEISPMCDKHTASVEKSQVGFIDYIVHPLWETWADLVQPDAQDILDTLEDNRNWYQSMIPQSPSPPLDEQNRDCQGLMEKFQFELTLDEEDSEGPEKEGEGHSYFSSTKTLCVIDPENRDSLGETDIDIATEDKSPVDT

For `Cc1cc(C(C)(C)C)c(O)c(C(C)(C)C)c1`, the molecule was called inactive in experiment [1], in experiment [4], in experiment [5], in experiment [6] and in [7]. Moreover, the Potency entry in experiment [2], in [3] and in experiment [8] was “inactive” in each case.

Regarding `C[N+](C)(C)CCO`, the outcome in [9] was inactive.

For the molecule `Brc1ccc([C@H]2CN3CCSC3=N2)cc1`, in experiment [9], the outcome was inactive.

Regarding `O=C(NO)c1ccccc1`, the outcome in [1], in experiment [4], in experiment [5], in [6], in [7] and in experiment [10] was inactive. Also, the Potency result in experiment [2], in experiment [3] and in experiment [8] was “inactive” throughout.

On to `Cc1ccc(O)cc1`, for which the call in [1], in experiment [4], in experiment [5], in experiment [6], in experiment [7] and in [10] was inactive. The Potency result in [2], in experiment [3] and in experiment [8] was “inactive” each time.

As for `NCC(=O)O`, the molecule was called inactive in [9].

For the molecule `Nc1cccc2c(N)cccc12`, the molecule was called inactive in [1], in [4], in experiment [5], in experiment [6], in experiment [7] and in experiment [10]. In addition, the Potency result in [2], in experiment [3] and in [8] was “inactive” each time.

Take `c1ccc2occc2c1`: the result in [1], in [4], in [5], in experiment [6], in experiment [7] and in [10] was inactive. Besides, the Potency entry in experiment [2], in experiment [3] and in [8] was “inactive” each time.

`Brc1ccccc1-c1ccccc1`: the molecule was classed as inactive in experiment [1], in [4], in experiment [5], in experiment [6], in experiment [7] and in experiment [10]. The Potency entry in experiment [2], in experiment [3] and in experiment [8] was “inactive” each time.

For the molecule `CC(C)N(CCC(=O)c1ccc2ccccc2c1)Cc1ccccc1`, the call in experiment [9] was inactive.

As to `Cn1cnc2c(NCc3ccccc3)nc(NCCO)nc21`, the result in experiment [9] was inactive.

With `COc1cc(C=O)ccc1O`, the call in experiment [1], in experiment [4], in [5], in experiment [6], in experiment [7] and in experiment [10] was inactive. The Potency entry in experiment [2], in experiment [3] and in experiment [8] was “inactive” throughout.

For the molecule `OCc1c[nH]c2ccccc12`, the outcome in experiment [1], in [4], in [5], in [6], in experiment [7] and in [10] was inactive. Moreover, the Potency result in [2], in experiment [3] and in [8] was “inactive” in each case.

Regarding `O=C(c1ccccc1)c1ccccc1`, the outcome in experiment [1], in experiment [4], in experiment [5], in experiment [6], in experiment [7] and in experiment [10] was inactive. In addition, the Potency result in [2], in [3] and in [8] was “inactive” in each case.

On to `Nc1c2ccccc2nc2ccccc12`, for which the Potency in [2] is 31.6 µM (active); in experiment [3], 39.8 µM (active); in [8] it was 31.6 µM (active). Besides, the call in [5] and in [6] was inactive.

As to `CCCCCCCCCCCCCCCC[n+]1ccccc1`, in experiment [3], the Potency entry was “inactive”. For the same molecule, the result in experiment [6] and in experiment [10] was inactive.

For the molecule `O=C(CCCCC(=O)Nc1c(I)cc(I)c(C(=O)O)c1I)Nc1c(I)cc(I)c(C(=O)O)c1I`, the molecule was classed as inactive in [9].

Regarding `CC(C)C(C)(C)C(C)(C)C(C)(C)S`, the molecule was called inactive in experiment [1], in [4], in experiment [5], in experiment [6], in experiment [7] and in [10]. Also, the Potency entry in experiment [2], in [3] and in [8] was “inactive” throughout.

For `CC(C)(C)c1ccc(O)c(O)c1`, the outcome in [1], in experiment [4], in experiment [5], in experiment [6], in experiment [7] and in [10] was inactive. For the same molecule, the Potency entry in experiment [2], in [3] and in experiment [8] was “inactive” in each case.

Regarding `CCCC(=O)c1cc(O)c(O)cc1O`, the call in experiment [1], in experiment [4], in experiment [5], in experiment [6], in experiment [7] and in experiment [10] was inactive. Further, the Potency result in experiment [2], in experiment [3] and in [8] was “inactive” in each case.

Consider `CC(C)(c1ccc(O)cc1)c1ccc(O)cc1`, for which the call in experiment [1], in experiment [4], in experiment [5], in [6], in [7] and in experiment [10] was inactive. The Potency result in experiment [2], in [3] and in [8] was “inactive” in each case.

`NC(N)=NCCCCN=C(N)N`: the outcome in experiment [9] was inactive.

Turning to `Cc1ncc(CO)c(CO)c1O`, the result in [9] was inactive.

Regarding `CC(=O)OC/C=C(C)/C=C/C=C(C)/C=C/C1=C(C)CCCC1(C)C`, the outcome in experiment [1], in [4], in experiment [5], in [6] and in experiment [7] was inactive. Moreover, the Potency result in [2], in [3] and in experiment [8] was “inactive” each time.

As for `CCCCC(CC)COC(=O)c1ccccc1C(=O)O` (stereo unspecified), the result in experiment [1], in experiment [4], in experiment [5], in experiment [6], in [7] and in experiment [10] was inactive. Also, the Potency entry in experiment [2], in experiment [3] and in [8] was “inactive” in each case.

On to `Clc1ccc2c(c1)N=C(N1CCNCC1)c1ccccc1N2`, for which the molecule was classed as inactive in [9].

Take `Nc1c[n+](N2CCOCC2)no1`: in experiment [9], the molecule was called inactive.

For `Nc1ccc(O)cc1`, the outcome in experiment [1], in experiment [4], in experiment [5], in experiment [6], in [7] and in [10] was inactive. The Potency entry in [2] was “inactive”.

As to `O=C(Oc1ccccc1)c1ccccc1O`, the molecule was called inactive in experiment [1], in [4], in experiment [5], in experiment [6], in experiment [7] and in [10]. Further, the Potency result in [2], in experiment [3] and in experiment [8] was “inactive” each time.

Regarding `CN(C(=O)C(Cl)Cl)c1ccc(OC(=O)c2ccco2)cc1`, the result in experiment [9] was inactive.

Consider `C1=CC2C3C=CC(C3)C2C1` (stereo unspecified), for which the call in [1], in experiment [4], in [5], in experiment [6], in [7] and in experiment [10] was inactive. The Potency entry in experiment [2], in [3] and in experiment [8] was “inactive” each time.

As to `Oc1ccccc1`, the result in [1], in experiment [4], in experiment [5], in experiment [6], in experiment [7] and in experiment [10] was inactive. For the same molecule, the Potency entry in experiment [2], in experiment [3] and in [8] was “inactive” in each case.

`CN(C)c1cc2c(Nc3ccc4c(cnn4Cc4ccccc4)c3)ncnc2cn1`: the result in experiment [9] was inactive.

Take `COc1ccccc1N1CCN(CCN2C(=O)CC3(CCCC3)CC2=O)CC1`: the call in experiment [9] was inactive.

For the molecule `CCOC(=O)NNc1nncc2ccccc12`, the outcome in [9] was inactive.

For `O=C(O)/C=C(\CC(=O)O)C(=O)O`, the outcome in experiment [9] was inactive.

Regarding `O=C1NC(c2cccc([N+](=O)[O-])c2)=CCN1c1ccccc1O`, in experiment [9], the call was inactive.
